An excerpt weighted towards active compounds, which were near 10% of everything screened.
Gal4-VP16 FLuc = VP16 counterscreen qHTS for inhibitors of ROR gamma transcriptional activity; Potency, µM (top dose mostly 53.6 µM), for the others: at the highest dose activity, negative = inhibition, most hits filed as inhibitors; Drosophila S2 Gal4-VP16 UAS-luciferase, luminescence, 20 h; hit rate 3.5% among 310,000;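 note: Gal4-VP16 expression switched on by copper sulfate through the metallothionein promoter; % is set by controls: 0 for no effect and ±100 for the full control effect; nearly all actives have a fitted effect of over 50% in size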
KB-3-1 tox = qHTS assay for MDR1-selective chemotherapeutics: Primary screen using the parental adenocarcinoma cell KB-3-1; Potency, µM (series often up to 46.1 µM), usual class: cytotoxic; KB-3-1 viability, CellTiter-Glo ATP luminescence, 72 h; hit rate 1.4% among 400,000; note: % is set by controls: 0 for no effect and ±100 for the full control effect; nearly all actives have a fitted effect of over 60% in size
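KB-3-1 cells, DMEM (no phenol red) + 10% FBS; compound by pin transfer, 72 h, 37 °C. Readout: CellTiter-Glo luminescence after 10 min. Data normalized, curve-fitted.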
SW480 rerep = A quantitative high throughput screen for small molecules that induce DNA re-replication in SW480 colon adenocarcinoma cells; SW480 DNA re-replication, Hoechst DNA content imaging, 48 h; Potency, µM (top dose mostly 46.1 µM), for the others: at the highest dose re-replication activation, actives largely listed as activators; AID 624297, 2012; hit rate 1.8% among 340,000; note: % of control where 0% means no effect; nearly all actives have a fitted effect of over 55% in size
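Per well, 250 cells were exposed to pinned compound for 48 hr. Nuclear DNA was visualised with Hoechst (40 min, 37 C) and total object intensity recorded by fluorescence scanning.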
MCF10A rerep = A quantitative high throughput screen for small molecules that induce DNA re-replication in MCF 10a normal breast cells; hit rate 2.9% among 350,000; Potency, µM (titrated, usually from 46.1 µM), inactives show at the highest dose activity, positive = re-replication, most hits filed as activators; MCF 10A DNA re-replication, Hoechst nuclear intensity, 48 h; note: % of control where 0% means no effect; nearly all actives have a fitted effect of over 50% in size
KB-V1 MDR tox = qHTS assay for MDR1-selective chemotherapeutics: Primary screen using the drug-selected MDR subline cells KB-V1 | KB-V1 MDR cells viability, CellTiter-Glo, 72 h | Potency, µM (series often up to 46.1 µM), usual class: cytotoxic | hit rate 3.4% among 400,000 | AID 1347076, 2019; note: % is set by controls: 0 for no effect and ±100 for the full control effect; nearly all actives have a fitted effect of over 60% in size
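In this primary screen, KB-V1 cells overexpressing P-gp are incubated with library compounds (lowest to highest concentration) for 72 h at 37 degrees C before a luminescent ATP viability read.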
RORgamma inh = qHTS for inhibitors of ROR gamma transcriptional activity. Nuclear receptor ROR-gamma (Mus musculus), P51450. Drosophila S2 Gal4-RORgamma UAS-luciferase reporter, 20 h. Potency, µM (titrated, usually from 53.6 µM), inactives show top-dose activity change, negative = inhibition, actives largely listed as inhibitors. hit rate 5.4% among 310,000; note: % is set by controls: 0 for no effect and ±100 for the full control effect; nearly all actives have a fitted effect of over 60% in size
Target sequence (P51450 whole entry, looked up, the tested form may be a part): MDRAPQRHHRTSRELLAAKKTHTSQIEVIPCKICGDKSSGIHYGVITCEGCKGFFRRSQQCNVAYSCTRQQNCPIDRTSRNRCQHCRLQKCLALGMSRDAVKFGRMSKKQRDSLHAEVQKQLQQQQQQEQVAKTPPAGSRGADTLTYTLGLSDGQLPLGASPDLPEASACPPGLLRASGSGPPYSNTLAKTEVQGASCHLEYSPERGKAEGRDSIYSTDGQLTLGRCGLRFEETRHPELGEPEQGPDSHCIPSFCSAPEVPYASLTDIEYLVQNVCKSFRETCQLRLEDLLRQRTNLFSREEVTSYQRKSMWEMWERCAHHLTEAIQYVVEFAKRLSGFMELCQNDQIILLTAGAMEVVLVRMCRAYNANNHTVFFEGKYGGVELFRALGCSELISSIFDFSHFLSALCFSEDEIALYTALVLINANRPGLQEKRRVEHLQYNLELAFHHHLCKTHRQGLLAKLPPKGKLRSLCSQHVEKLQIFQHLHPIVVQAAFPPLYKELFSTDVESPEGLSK
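Luminescence from a UAS-regulated Photinus luciferase reporter in stably transfected Drosophila Schneider cells is measured; decreased signal marks ROR gamma inhibition. Fusion expression is induced by 700 uM copper sulfate for 20 hr.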
Active calls of the source: *; [ ] = another dose, or the depositor's remark. Calls come from the whole dose curve; as a rule, active = well fitted curve in the direction sought with a large enough effect; inconclusive = small, poorly fitted or top-dose-only effect, or another doubt; inactive = no such curve, though single readings can be large; an effect the other way counts as inactive or inconclusive. Potency is the fitted concentration of half-maximal effect.

What do the screens show for `CCc1ccc(CNC(=O)C(CC)n2ccc3cc(S(=O)(=O)N4CCCCC4)ccc32)cc1` (stereo not given)?
KB-3-1 tox: inactive; KB-V1 MDR tox: inactive

How did CC(=O)OCC(=O)[C@@]1(O)CCC2C3CC[C@H]4CC(O)CC[C@@]4(C)C3C(=O)C[C@]21C (stereo not given in full) do in these assays?
Gal4-VP16 FLuc: -5%; RORgamma inh: -14%

Results for CCOC(=O)N1CCN(S(=O)(=O)c2ccc(C(=O)Nc3sc4c(c3C(N)=O)CCN(CC)C4)cc2)CC1 ?
Gal4-VP16 FLuc: inconclusive; KB-3-1 tox: inconclusive; SW480 rerep: 778%; MCF10A rerep: inconclusive; KB-V1 MDR tox: inactive; RORgamma inh: inconclusive

What do the screens show for `Cc1ccc2c(C)ccc(O)c2n1`?
Gal4-VP16 FLuc: inconclusive; KB-3-1 tox: inconclusive; SW480 rerep: 0%; MCF10A rerep: 21µM*; KB-V1 MDR tox: inactive; RORgamma inh: 11µM*

What do the screens show for `CC(C)(C)n1ncc(Oc2ccccc2[N+](=O)[O-])c(Cl)c1=O`?
Gal4-VP16 FLuc: inconclusive; KB-3-1 tox: inactive; SW480 rerep: inconclusive; MCF10A rerep: 5%; KB-V1 MDR tox: 18µM*; RORgamma inh: 5%

How did CC[C@@H](C)[C@H](CN[C@H](CNC)C(C)C)NC[C@@H](C)c1ccc(CC(C)C)cc1 do in these assays?
Gal4-VP16 FLuc: inconclusive; KB-3-1 tox: inconclusive; SW480 rerep: inconclusive; MCF10A rerep: inconclusive; KB-V1 MDR tox: inactive; RORgamma inh: 10µM*

Results for O=c1n(Cc2ccccc2)c(O)c2n1Cc1ccccc1N=C2c1ccccc1 ?
KB-3-1 tox: inactive; KB-V1 MDR tox: inactive

Results for COc1ccc(NC(=O)c2[nH]nc3c2CSc2ccccc2-3)c(OC)c1 ?
KB-3-1 tox: inactive; KB-V1 MDR tox: inconclusive

How did Oc1ccc(O)c(Cc2nc3ccccc3s2)c1 do in these assays?
Gal4-VP16 FLuc: 25µM*; KB-3-1 tox: inconclusive; SW480 rerep: inconclusive; MCF10A rerep: inconclusive; KB-V1 MDR tox: inconclusive; RORgamma inh: 7.1µM*

How did CN(C)c1ccc(/C=C/c2ccncc2)cc1 do in these assays?
Gal4-VP16 FLuc: inconclusive; KB-3-1 tox: inconclusive; SW480 rerep: inconclusive; MCF10A rerep: inconclusive; KB-V1 MDR tox: inactive; RORgamma inh: -38%

How did Cc1nn2c(C)c(C(=O)NCc3ccco3)cnc2c1-c1ccccc1 do in these assays?
KB-3-1 tox: inactive; KB-V1 MDR tox: inactive

Results for O=c1[nH]c2cc3ccccc3cc2nc1-c1nnnn1C1CCCC1 ?
KB-3-1 tox: 5.8µM*; KB-V1 MDR tox: inactive

What do the screens show for `CC(=O)NC(Cc1ccccc1)C(=O)N1CCN(C(=O)c2ccco2)CC1` (stereo not given)?
Gal4-VP16 FLuc: -19%; KB-3-1 tox: inactive; SW480 rerep: -3%; MCF10A rerep: 0%; KB-V1 MDR tox: inactive; RORgamma inh: 8%

How did CCCc1cc(=O)oc2cc(C)cc(OCC(=O)Nc3cccnc3)c12 do in these assays?
Gal4-VP16 FLuc: -13%; KB-3-1 tox: inactive; SW480 rerep: 23µM*; MCF10A rerep: 12%; KB-V1 MDR tox: inactive; RORgamma inh: -4%

How did Cc1cccc(Nc2nc(NCc3ccco3)c3ccccc3n2)c1 do in these assays?
Gal4-VP16 FLuc: -9%; KB-3-1 tox: inconclusive; SW480 rerep: inconclusive; MCF10A rerep: inconclusive; KB-V1 MDR tox: 15µM*; RORgamma inh: 19%

How did CC(C)(C)NC(=S)NC(C)(C)C do in these assays?
Gal4-VP16 FLuc: inconclusive; KB-3-1 tox: inactive; SW480 rerep: 1%; MCF10A rerep: -2%; KB-V1 MDR tox: inactive; RORgamma inh: 11µM*

Results for CC(C)c1ccc(NC(=O)C2CCN(S(=O)(=O)c3cccc4nonc34)CC2)cc1 ?
KB-3-1 tox: inactive; KB-V1 MDR tox: inactive

How did CCCC(=O)NC(c1ccccc1)c1c(O)ccc2ccccc12 (stereo not given) do in these assays?
Gal4-VP16 FLuc: -9%; KB-3-1 tox: inactive; SW480 rerep: 4%; MCF10A rerep: 11%; KB-V1 MDR tox: inactive; RORgamma inh: inconclusive

What do the screens show for `C/C(CC(=O)Nc1cc(C)ccn1)=N\NC(=O)C(=O)NC(C)C`?
Gal4-VP16 FLuc: -1%; KB-3-1 tox: inactive; SW480 rerep: -23%; MCF10A rerep: -11%; KB-V1 MDR tox: inactive; RORgamma inh: -39%

How did CC(=O)Nc1cc(OC(C)=O)c2nonc2c1OC(C)=O do in these assays?
Gal4-VP16 FLuc: inconclusive; KB-3-1 tox: inconclusive; SW480 rerep: 2.9µM*; MCF10A rerep: inconclusive; KB-V1 MDR tox: inactive; RORgamma inh: 11µM*

How did Cc1ccc(-c2cc(C(=O)NCc3cccnc3)no2)cc1 do in these assays?
Gal4-VP16 FLuc: -9%[0.365 µM]; KB-3-1 tox: inactive; SW480 rerep: -4%; MCF10A rerep: 2%; KB-V1 MDR tox: 16µM*; RORgamma inh: -14%

What do the screens show for `O=C(Nc1ccccc1C(=O)NCC1CCCO1)c1ccc(Cl)cc1Cl` (stereo not given)?
Gal4-VP16 FLuc: 1%; KB-3-1 tox: inactive; SW480 rerep: 1%; MCF10A rerep: 3%; KB-V1 MDR tox: 6.5µM*; RORgamma inh: 15%

What do the screens show for `COc1ccc(NC(=O)c2ccccn2)cc1`?
Gal4-VP16 FLuc: 11µM*; KB-3-1 tox: inconclusive; SW480 rerep: -2%; MCF10A rerep: 0%; KB-V1 MDR tox: inactive; RORgamma inh: 7.9µM*

Results for CCn1c(CCC(=O)Nc2cc(F)ccc2C)nc2cc(S(=O)(=O)N(C)C)ccc21 ?
Gal4-VP16 FLuc: 0%; KB-3-1 tox: inactive; SW480 rerep: 6%; MCF10A rerep: 2%; KB-V1 MDR tox: inactive; RORgamma inh: 8%

What do the screens show for `CCN(C(=O)c1cccn(Cc2cccc(Cl)c2)c1=O)c1ccccc1`?
KB-3-1 tox: inactive; KB-V1 MDR tox: inconclusive

How did COc1ccc(NC(=O)C(Cc2ccccc2)NS(=O)(=O)c2ccc3c(c2)CCN3C(C)=O)cc1 (stereo not given) do in these assays?
KB-3-1 tox: inactive; KB-V1 MDR tox: inactive

Results for Cc1ccc2oc(-c3ccc(C)c(NC(=O)c4ccc(N5CCC(C)CC5)c([N+](=O)[O-])c4)c3)nc2c1 ?
KB-3-1 tox: inactive; KB-V1 MDR tox: inconclusive

What do the screens show for `COc1ccccc1NC(=S)NC(=O)/C=C/c1ccco1`?
Gal4-VP16 FLuc: 20µM*; KB-3-1 tox: inactive; SW480 rerep: -1%; MCF10A rerep: 15%; KB-V1 MDR tox: inactive; RORgamma inh: 13µM*

Compound activity from PubChem.
